From ChEMBL document CHEMBL1961873, “Compounds: GSK PKIS; Assays: Nanosyn kinase panel” (2012) come the findings set out here.

The target in assay [1] is Dual specificity protein kinase CLK3 (Homo sapiens) (UniProt P49761). The note with it: at 1 µM.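 Further: each value is the mean inhibition of CLK3.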
Assay [2] addresses Dual specificity tyrosine-phosphorylation-regulated kinase 1A (Homo sapiens) (UniProt Q13627). The note with it: at 0.1 µM.
Assay [3] has the same target. The note with it: at 1 µM.
Assay [4] concerns the target Dual specificity tyrosine-phosphorylation-regulated kinase 1B (Homo sapiens) (UniProt Q9Y463). The note with it: at 0.1 µM.
Assay [5] has the same target. Conditions: at 1 µM.
Assay [6] has as its target T1, Dual specificity tyrosine-phosphorylation-regulated kinase 2 (Homo sapiens) (UniProt Q92630).
T1 sequence (whole entry): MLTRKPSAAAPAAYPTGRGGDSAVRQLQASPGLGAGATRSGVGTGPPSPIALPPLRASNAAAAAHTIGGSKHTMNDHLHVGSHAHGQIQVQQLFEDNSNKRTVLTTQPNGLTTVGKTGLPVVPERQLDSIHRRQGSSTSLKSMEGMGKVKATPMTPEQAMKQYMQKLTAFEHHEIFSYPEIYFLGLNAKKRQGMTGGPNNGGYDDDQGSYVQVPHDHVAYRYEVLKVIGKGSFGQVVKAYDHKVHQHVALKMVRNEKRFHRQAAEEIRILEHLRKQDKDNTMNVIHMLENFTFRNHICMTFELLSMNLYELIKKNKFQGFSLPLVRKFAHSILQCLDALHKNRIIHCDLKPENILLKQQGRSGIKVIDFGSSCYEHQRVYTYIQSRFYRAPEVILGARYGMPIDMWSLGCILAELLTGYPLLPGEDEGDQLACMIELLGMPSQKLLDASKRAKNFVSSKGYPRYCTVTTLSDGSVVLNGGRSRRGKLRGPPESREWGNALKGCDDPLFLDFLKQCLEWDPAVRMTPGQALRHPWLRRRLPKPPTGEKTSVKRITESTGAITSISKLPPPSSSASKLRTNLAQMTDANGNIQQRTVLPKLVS
The note with it: at 0.1 µM.

Assay [7] addresses T1, Dual specificity tyrosine-phosphorylation-regulated kinase 2 (Homo sapiens). The note with it: at 1 µM.
For assay [8], the target named is Glycogen synthase kinase-3 alpha (Homo sapiens) (UniProt P49840). Conditions: at 0.1 µM.
Assay [9] shares this target. Conditions: at 1 µM.
The target in assay [10] is Glycogen synthase kinase-3 beta (Homo sapiens) (UniProt P49841). Conditions: at 0.1 µM.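 Further: values are mean percent inhibition of GSK3B activity, from the GSK Published Kinase Inhibitor Set (PKIS) screening dataset.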

Values joined by “and” are separate entries in the source; they are usually repeats but may differ in a detail not shown here. Equal entries are not always repeated.

Glycogen synthase kinase-3 alpha (Homo sapiens), sequence (P49840 2-483 limits assumed): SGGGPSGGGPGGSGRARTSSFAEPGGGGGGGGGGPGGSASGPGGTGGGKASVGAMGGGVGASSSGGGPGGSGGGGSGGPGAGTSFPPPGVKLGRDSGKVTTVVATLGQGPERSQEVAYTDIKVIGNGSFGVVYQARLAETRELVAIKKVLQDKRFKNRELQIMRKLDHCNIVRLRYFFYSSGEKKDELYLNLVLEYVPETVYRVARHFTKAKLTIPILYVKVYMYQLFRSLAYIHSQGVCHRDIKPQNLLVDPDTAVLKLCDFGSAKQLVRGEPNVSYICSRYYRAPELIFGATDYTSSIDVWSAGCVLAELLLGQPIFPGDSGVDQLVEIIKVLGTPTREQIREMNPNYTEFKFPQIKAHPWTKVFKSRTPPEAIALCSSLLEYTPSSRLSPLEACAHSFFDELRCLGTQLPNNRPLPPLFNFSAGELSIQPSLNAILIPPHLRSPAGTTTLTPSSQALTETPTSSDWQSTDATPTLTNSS
Glycogen synthase kinase-3 beta (Homo sapiens), sequence (P49841 whole entry, looked up): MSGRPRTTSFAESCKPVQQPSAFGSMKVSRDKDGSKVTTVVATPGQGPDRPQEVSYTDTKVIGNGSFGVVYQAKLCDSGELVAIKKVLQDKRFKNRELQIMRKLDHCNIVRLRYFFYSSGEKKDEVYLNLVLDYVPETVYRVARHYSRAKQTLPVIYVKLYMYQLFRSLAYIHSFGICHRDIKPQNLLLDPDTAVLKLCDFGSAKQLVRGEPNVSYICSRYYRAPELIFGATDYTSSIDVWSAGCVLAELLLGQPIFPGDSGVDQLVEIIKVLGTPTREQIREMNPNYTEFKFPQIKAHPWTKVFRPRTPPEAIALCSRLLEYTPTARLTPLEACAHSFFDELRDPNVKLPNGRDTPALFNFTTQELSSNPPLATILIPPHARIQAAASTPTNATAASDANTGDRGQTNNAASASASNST
Dual specificity protein kinase CLK3 (Homo sapiens), sequence (P49761 whole entry, looked up): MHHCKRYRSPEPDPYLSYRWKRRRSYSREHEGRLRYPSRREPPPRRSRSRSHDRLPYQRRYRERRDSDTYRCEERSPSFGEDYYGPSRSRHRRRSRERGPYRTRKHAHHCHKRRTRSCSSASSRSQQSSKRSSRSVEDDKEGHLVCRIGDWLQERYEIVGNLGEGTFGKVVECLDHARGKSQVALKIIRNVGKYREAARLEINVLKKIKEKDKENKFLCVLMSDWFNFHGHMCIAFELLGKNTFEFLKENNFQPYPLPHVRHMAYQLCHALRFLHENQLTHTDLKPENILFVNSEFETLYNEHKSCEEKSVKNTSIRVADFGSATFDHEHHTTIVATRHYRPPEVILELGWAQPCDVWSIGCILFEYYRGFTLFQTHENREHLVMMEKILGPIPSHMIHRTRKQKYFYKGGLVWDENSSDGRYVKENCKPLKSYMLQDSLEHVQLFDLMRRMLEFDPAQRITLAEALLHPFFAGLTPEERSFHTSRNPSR
Dual specificity tyrosine-phosphorylation-regulated kinase 1B (Homo sapiens), sequence (Q9Y463 whole entry, looked up): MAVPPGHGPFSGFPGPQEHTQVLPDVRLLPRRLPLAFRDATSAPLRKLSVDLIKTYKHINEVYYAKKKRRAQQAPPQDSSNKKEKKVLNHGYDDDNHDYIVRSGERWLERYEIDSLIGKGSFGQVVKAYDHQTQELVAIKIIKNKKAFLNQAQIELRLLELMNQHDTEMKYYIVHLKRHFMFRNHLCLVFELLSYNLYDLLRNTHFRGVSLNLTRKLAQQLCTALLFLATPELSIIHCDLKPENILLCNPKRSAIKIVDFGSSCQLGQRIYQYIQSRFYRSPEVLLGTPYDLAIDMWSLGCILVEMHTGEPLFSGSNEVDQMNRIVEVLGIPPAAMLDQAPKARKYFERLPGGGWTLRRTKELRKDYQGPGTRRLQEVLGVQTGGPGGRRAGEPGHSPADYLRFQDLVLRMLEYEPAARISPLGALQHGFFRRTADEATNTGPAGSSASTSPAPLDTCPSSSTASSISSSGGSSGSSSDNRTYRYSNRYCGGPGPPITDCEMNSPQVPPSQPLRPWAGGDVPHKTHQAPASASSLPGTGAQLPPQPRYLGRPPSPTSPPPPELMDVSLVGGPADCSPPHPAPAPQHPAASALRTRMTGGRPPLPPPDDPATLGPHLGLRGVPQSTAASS

As usually defined, the inhibition is the relative decrease from the control value, in per cent. For `COc1cc(N2CCN(C(C)C)CC2)ccc1Nc1nc(Nc2cccc(F)c2C(=O)O)c2cc[nH]c2n1`, the inhibition in [1] stood at 7.82%; in [2], 5.55%; in [3] it was 23%; in [4], 5.54%; in [5] it was 32.6%; in assay [6] it was 2.88%. Besides, the inhibition in assay [7] is 4.2%; in [8], 5%; in [9] it was 6.33%; in assay [10], 3.95%.
As to `CC(C)c1ccc(-c2cc(-c3c[nH]nc3-c3ccccn3)ccn2)cc1`, the inhibition was 0.76% in assay [1]; 0.59% in assay [2]; 2.33% in assay [3]; 0.57% in [4]; 1.3% in [5]; 0.98% in assay [6]. For the same molecule, the inhibition in [7] is 0.3%; in assay [8], 0.61%; in assay [9], 2.95%; in assay [10] it was -0.15%.
In the case of `CNC(=O)c1cncc(/C=C/c2ccccc2C)c1`, the inhibition is 2.09% in assay [1]; 1.38% in [2]; 1.83% in assay [3]; 0.2% in assay [4]; 0.92% in assay [5]; 1.99% in [6]. Besides, the inhibition in assay [7] came out at 3.1%; in [8], 5.39%; in assay [9] it was 12.3%; in assay [10] it was 5.07%.
As for `CNC(=O)c1ncccc1Nc1nc(Nc2cc3c(cc2OC)CCCN3C(=O)CN(C)C)nc2[nH]ccc12`, the inhibition in [1] was determined as 4.34%; in assay [2], 3.21%; in assay [3], 12.5%; in assay [4], 0.36%; in assay [5] it was 8.48%; in assay [6], 3.42%. The inhibition came out at 8.03% in assay [7], 7.2% in assay [8], 15.6% in assay [9] and 6.12% in [10].
With `COc1ccccc1-c1cc(/C=C2\C(=O)Nc3ncc(Br)cc32)cc(Br)c1O`, the inhibition in [1] was 9.88%; in assay [2], 2.51%; in [3], 11.2%; in assay [4] it was 0.86%; in assay [5], 4.16%; in assay [6], 3.68%. In addition, the inhibition in assay [7] came out at 4.79%; in [8] it was 4.73%; in [9], 10%; in assay [10], 5.17%.
`COc1ccc(Nc2ncc(-c3ccccc3)o2)cc1OC`: the inhibition came out at 5.65% in assay [1]; 8.15% in assay [2]; 12% in [3]; 9% in assay [4]; 10.9% in assay [5]; 0.67% in assay [6]. Besides, the inhibition in [7] was determined as 2.48%; in assay [8], 8.4%; in [9] it was 38.4%; in assay [10], 7.94%.
For the molecule `FC(F)(F)CNc1nccc(-c2cnn3ncccc23)n1`, the inhibition in assay [1] turned out to be 2.91%; in assay [2], 14.6%; in assay [3] it was 60.1%; in [4] it was 16.1%; in [5], 59%; in assay [6], 2.04%. Besides, the inhibition in assay [7] was 14.3%; in [8], 3.64%; in [9], 7.01%; in [10], 2.33%.
As to `O=C(Nc1n[nH]c2nnc(-c3cccnc3)cc12)C1CC1`, the inhibition in assay [1] is 1.3%; in assay [2], 73.8%; in assay [3] it was 93.2%; in [4] it was 69.1%; in [5], 81%; in [6] it was 20.6%. The inhibition in assay [7] is 75%; in assay [8], 80.5%; in assay [9] it was 82.4%; in assay [10], 80%.
Take `Nc1nonc1-c1nc2cnccc2n1C1CC1`: the inhibition in assay [1] was 2.54% and -2.2%; in assay [2], 22% and 20.1%; in assay [3], 65.5% and 61.9%; in [4] it was 13.7% and 10.7%; in assay [5], 55.7% and 52.9%; in assay [6], 4.16% and 3.22%. Further, the inhibition in assay [7] was 19.6% and 19.7%; in assay [8], 25% and 21.2%; in assay [9], 70.2% and 63.7%; in assay [10], 21.5% and 17.6%.
As for `COC(=O)Nc1nc2ccc(Oc3ccc(NC(=O)Nc4cc(C(F)(F)F)ccc4F)cc3)cc2s1`, the inhibition was 0.05% in assay [1]; 0.96% in [2]; 2.5% in assay [3]; 1.09% in assay [4]; 2.02% in assay [5]; -0.29% in assay [6]. Further, the inhibition is 0.21% in assay [7], 0.71% in assay [8], 4.01% in [9] and -0.46% in assay [10].
As to `O=C1Nc2ccccc2/C1=C1\CCc2cc(O)ccc21`, the inhibition in [1] was 3.11%; in assay [2] it was 7.28%; in [3] it was 34%; in assay [4], 2.1%; in assay [5], 17.7%; in [6] it was 5.9%. Besides, the inhibition in assay [7] amounted to 24.7%; in assay [8], 3.11%; in [9] it was 10.5%; in [10], 1.77%.
Consider `CS(=O)(=O)Nc1ccc(-c2ccc3c(NC(=O)C4CC4)n[nH]c3c2)cc1`, for which the inhibition in [1] was 4.08%; in assay [2], 1.29%; in assay [3], 6.04%; in [4], -0.26%; in assay [5], 2.94%; in [6], 2.37%. The inhibition in [7] came out at 2.73%; in assay [8], 2.08%; in [9], 7.33%; in assay [10] it was 1.51%.
Regarding `Cn1c(-c2nonc2N)nc2cnccc21`, the inhibition in [1] was 7.43%; in assay [2], 25.1%; in assay [3] it was 69.3%; in assay [4], 11.7%; in assay [5] it was 51.4%; in assay [6], 2.37%. Also, the inhibition in [7] was determined as 10.1%; in [8] it was 10.1%; in assay [9], 52.1%; in assay [10], 5.71%.
On to `CN(c1ccc(NC(=O)NCCN2CCOCC2)cc1)c1ccnc(Nc2ccc(CS(C)(=O)=O)cc2)n1`, for which the inhibition was 1.43% in [1]; 1.69% in assay [2]; 3.45% in assay [3]; -0.71% in assay [4]; 2.44% in [5]; 1.44% in assay [6]. The inhibition worked out at 3.05% in assay [7], 4.05% in [8], 8.02% in assay [9] and 4.49% in [10].
`COc1cc(Nc2ncc(-c3ccccc3)o2)cc(OC)c1`: the inhibition in assay [1] was 1.09%; in [2] it was 3.59%; in assay [3], 6.1%; in assay [4] it was -8.51%; in [5] it was 0.86%; in assay [6], 2.09%. The inhibition in [7] came to 1.69%; in [8] it was 3.75%; in [9] it was 14.6%; in assay [10], 2.47%.
`CN1CCC(C(=O)Nc2n[nH]c3nc(-c4ccc(O)cc4)c(Br)cc23)CC1`: the inhibition in assay [1] was 3.67% and 4.52%; in [2], 9.4% and 10.2%; in assay [3], 43.4% and 51.8%; in assay [4] it was 29.6% and 27.7%; in [5], 66.8% and 67%; in [6], 6.68% and 6.28%. The inhibition in [7] is 33.7% and 34%; in assay [8] it was 78.2% and 80.5%; in assay [9], 83.2% and 81.7%.
